The source made the active and inactive calls. The calls were made as follows: active = hit-call score of the fitted dose curve at least 0.9, where 1 is the maximum; inactive = score below 0.9.
Assay: ATG_NFI_CIS: Attagene CIS-FACTORIAL HepG2 Assay for human Nuclear Factor I (NFI) (AID 2282989)
Conditions: HepG2 cis-regulatory reporter, NFI response element transcription; actives raise or lower the signal
Protocol: ATG_CIS is a cell-based, multiplexed-readout assay that uses HepG2, a human liver cell line, with measurements taken at 24 hours after chemical dosing in a 24-well plate.ATG_NFI_CIS is one of 52 assay component(s) measured or calculated from the ATG_CIS assay. It is designed to make measurements of mRNA induction, a form of inducible reporter, as detected with fluorescence intensity signals by Reverse transcription polymerase chain reaction (RT-PCR) and Capillary electrophoresis technology.Data from the assay component ATG_NFI_CIS was analyzed into 1 assay endpoint. This assay endpoint, ATG_NFI_CIS, was analyzed with bidirectional fitting relative to DMSO as the negative control and baseline of activity. Using a type of inducible reporter, measures of mRNA for gain or loss-of-signal activity can be used to understand the reporter gene at the transcription factor-level as they relate to the gene NFIA. Furthermore, this assay endpoint can be referred to as a primary readout, because this assay has produced multiple assay endpoints where this one serves a reporter gene function. To generalize the intended target to other relatable targets, this assay endpoint is annotated to the dna binding intended target family, where the subfamily is nuclear factor I.
Human liver HepG2 cells are transiently transfected with multiple reporter transcription units (MRTUs) in 6-well plates using FuGene 6 reagent (Roche; 3 ml FuGene/1 mg DNA). The MRTU constructs are regulated by a cis-regulating element (promoter). […] A major difference between the CIS and TRANS system is that in CIS activities of endogenous TFs are measured, whereas the TRANS assay evaluates changes in activities of exogenous, chimeric NR-Gal4 proteins. […] At the end of 24 hour incubation, total RNA was isolated using TriZol reagent (Invitrogen). The isolated RNA is then reverse-transcribed using oligo(dT) primer and Mo-MLV reverse transcriptase (Invitrogen) with DNAse I (Ambion) treatment for 30 min. The one-tenth of the produced cDNA was amplified by PCR using Taq DNA polymerase (Invitrogen) and two reporter sequence-specific primers. The PCR products were fluorescently labeled by primer extension with 6-arboxyfluorescein (6-FAM) 5'-labeled reporter sequence-specific primer (2 min at 95 C, 20 s at 68 C and 10 min at 72 C) and these products were digested with 5U of HpaI (New England Biolabs) for 2h at 37 C. The fragments were purified using Qiaquick PCR columns (Qiagen), analyzed on an ABI 3130xL genetic analyzer (Applied Biosystems) with peak positions identified by using a set of X-rhodamine (ROX)-labeled MapMarker1000 molecular weight standards (BioVentures). The raw capillary electrophoresis data was processed using Attagraph software (Attagene).
In the case of CCc1ccc(C(c2ccc(CC)cc2)C(Cl)Cl)cc1, the outcome is reported as “inactive”. With CC(Cc1ccc(O)c(O)c1)C(C)Cc1ccc(O)c(O)c1 (stereo not given) the AC50 was 19 µM (active). For CCCCCCCOC(=O)c1ccccc1C(=O)OCCCCCCC, the outcome was “inactive”. In the case of NC(=O)C(F)(F)C(F)(F)C(F)(F)C(F)(F)F, the outcome is reported as “inactive”. In the case of CCO[Si](CCC(F)(F)C(F)(F)C(F)(F)C(F)(F)C(F)(F)C(F)(F)F)(OCC)OCC, the outcome is reported as “inactive”. In the case of O=S(=O)(OCCOC(F)(F)F)C(F)(F)F, the outcome is reported as “inactive”. In the case of C=CC(=O)OCC(F)(F)C(F)(F)C(F)(F)C(F)(F)C(F)(F)C(F)(F)C(F)(F)F, the outcome is reported as “inactive”. In the case of FC(F)(F)C(F)(F)C(F)(F)CI, the outcome is reported as “inactive”. For CCCCCCCCC(F)(F)C(F)(F)C(F)(F)C(F)(F)C(F)(F)C(F)(F)F, the AC50 was 36 µM (active). In the case of O=C(C=Cc1ccccc1)OCC=Cc1ccccc1, the outcome is reported as “inactive”. With COC(OC(C)=O)c1ccccc1 (stereo not given) the outcome was “inactive”. For CC(C)=CCCC(C)CCOC(=O)C(C)C (stereo not given), the outcome was “inactive”. With C1COCCN1 the outcome was “inactive”. With [Co] the outcome was “inactive”. For C(=C(c1ccccc1)c1ccccc1)c1ccccc1, the outcome was “inactive”. For O=C(O)C(F)(F)C(F)(F)C(F)(F)F, the outcome was “inactive”. For OCCCC(F)(F)C(F)(F)C(F)(F)F, the outcome was “inactive”. For FC(F)(F)C(F)(F)C(F)(F)C(F)(F)C(F)(F)C(F)(F)C(F)(F)I, the outcome was “inactive”. With Cc1ccc(S(=O)(=O)OCC(F)(F)C(F)(F)C(F)(F)C(F)(F)C(F)(F)C(F)F)cc1 the outcome was “inactive”. For O=C(O)C(F)(F)C(F)(F)C(F)(F)C(F)(F)C(F)(F)C(F)(F)C(F)(F)C(F)(F)C(F)(F)C(F)(F)C(F)(F)C(F)(F)C(F)(F)F, the outcome was “inactive”. In the case of Nc1ccc(Oc2cccc(Oc3ccc(N)cc3)c2)cc1, the AC50 is reported as 166 µM (active). In the case of CCc1c(Br)c(Br)c(Br)c(Br)c1Br, the outcome is reported as “inactive”. For C=CC(F)(F)C(F)(F)C(F)(F)C(F)(F)C(F)(F)C(F)(F)C(F)(F)C(F)(F)F, the outcome was “inactive”. With Nc1cc(Cl)c(N)c(Cl)c1 the outcome was “inactive”. In the case of CO[Si](OC)(c1ccccc1)c1ccccc1, the outcome is reported as “inactive”. With CCCCCCS the outcome was “inactive”. In the case of CC(C)(C)c1ccc(OC2CCCCC2O)cc1 (stereo not given), the outcome is reported as “inactive”. For OCC(F)(F)C(F)(F)C(F)(F)F, the outcome was “inactive”. With O=C(O)C(F)(F)C(F)(F)C(F)(F)C(F)(F)C(F)(F)C(F)(F)C(F)(F)C(F)(F)Cl the outcome was “inactive”. With CCN(CC)c1ccc2c(C)cc(=O)oc2c1 the outcome was “inactive”. In the case of CC(C)OC(=O)c1ccccc1C(=O)OC(C)C, the outcome is reported as “inactive”. In the case of OC[C@@H](O)[C@@H](O)[C@H](O)[C@@H](O)CO, the outcome is reported as “inactive”. For CCCCCCC(C)OC(=O)CCCCC(=O)OC(C)CCCCCC (stereo not given), the outcome was “inactive”. With OCC(F)(F)C(F)(F)C(F)(F)C(F)(F)C(F)(F)C(F)F the outcome was “inactive”. With COC(=O)C1CCC(C(=O)OC)CC1 (stereo not given) the outcome was “inactive”. For FC(F)(F)C(F)(F)C(F)(F)C(F)(F)C(F)(F)C(F)(F)C(F)(F)Br, the outcome was “inactive”. In the case of CC/C=C\CCOC(C)=O, the outcome is reported as “inactive”. In the case of CC/C=C\CCOC(=O)c1ccccc1, the outcome is reported as “inactive”. For O=C(CC(=O)C(F)(F)C(F)(F)F)C(F)(F)F, the outcome was “inactive”. With FC(F)(F)C(F)(F)C(F)(F)C(F)(F)C(F)(F)C(F)(F)C(F)(F)C(F)(F)F the outcome was “inactive”.
